CHX counter – counter-screen for Shiga toxin inhibitors: cycloheximide protein synthesis inhibition. cell reporter, cycloheximide protein synthesis inhibition counterscreen. max response, %. AID 2314. hit rate 12% among 300,000; in the data active means max response mostly above about 13%, no sharp cut-off; inactive means mostly below about 14%; further: read at 38.3 µM for the half of the compounds with a filed dose
TbPYK inhibitor – inhibitors of Trypanosoma brucei pyruvate kinase; Q57TT1; TbPYK enzyme, Kinase-Glo Plus ATP luminescence, 45 min; Potency, µM (highest dose often 76.8 µM), most hits filed as inhibitors; hit rate 0.12% among 410,000; AID 624173; further: nearly all actives have a fitted effect of over 50% in size
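Readout: single end-point luminescence (Kinase-Glo Plus, 10 min). Reaction conditions were TbPYK/substrate plus 130 uM ADP, 45 min at RT, pH 7.2 TEA buffer. No-enzyme wells served as controls, and data were normalized before concentration-response fitting.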
RE007 growth inh – less growth of the S. pombe RE007 Vpr strain. S. pombe RE007 Vpr strain, BacTiter-Glo ATP luminescence, 24 h. Potency, µM (series often up to 92.2 µM), usual class: inhibitors. hit rate 0.21% among 360,000; active means well fitted falling curve with a large enough effect; inconclusive means small, poorly fitted or top-dose-only effect; inactive means no such curve, though single readings can be large or run the other way; further: nearly all actives have a fitted effect of over 50% in size
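Fission yeast strain RE007, carrying one chromosomally integrated HIV-1 vpr copy, was seeded at OD 0.01 in PMG+AL medium with 23 nL pinned compound. After 24 h at 30 °C and 99% humidity, viability was read by BacTiter-Glo luminescence.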
LmPK inhibitor – inhibitors of Leishmania mexicana pyruvate kinase; Potency, µM (titrated, usually from 57.5 µM), actives largely listed as inhibitors; hit rate 0.37% among 290,000; purified LmPK, Kinase-Glo ATP luminescence, 1 h
Target sequence (Q27686 whole entry, looked up): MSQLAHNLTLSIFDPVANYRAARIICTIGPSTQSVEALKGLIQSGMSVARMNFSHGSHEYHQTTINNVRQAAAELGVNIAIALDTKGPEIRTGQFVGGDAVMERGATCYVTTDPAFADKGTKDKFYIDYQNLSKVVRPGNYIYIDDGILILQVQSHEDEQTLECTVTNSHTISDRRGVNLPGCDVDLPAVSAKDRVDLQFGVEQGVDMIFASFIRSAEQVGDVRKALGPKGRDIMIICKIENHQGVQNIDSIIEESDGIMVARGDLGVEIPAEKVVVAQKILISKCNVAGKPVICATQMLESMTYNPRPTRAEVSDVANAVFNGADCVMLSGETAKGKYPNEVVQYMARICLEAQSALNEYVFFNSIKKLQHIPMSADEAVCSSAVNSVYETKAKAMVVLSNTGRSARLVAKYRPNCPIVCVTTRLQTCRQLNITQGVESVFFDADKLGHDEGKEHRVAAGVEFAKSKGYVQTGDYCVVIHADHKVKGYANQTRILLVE
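Screened at intermediate enzyme activity to detect both inhibitors and activators: LmPK at 0.1 nM, with a 0.5 nM enzyme column as activation reference. PEP 0.5 mM, ADP 0.1 mM; ATP detected by luminescence after 1 h.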
Giardia FBPA inh – Giardia lamblia aldolase inhibition; purified Giardia FBPA; A8B2U2; Potency, µM (doses to about 59.6 µM), hits mostly inhibitors; hit rate 0.71% among 290,000; further: nearly all actives have a fitted effect of over 55% in size
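Giardia FBPA (40 nM reagent) was preincubated 10 min at RT with compound (up to 57.5 uM final), then substrate plus GAPDH/TPI/NAD/arsenate coupling system with diaphorase/resazurin was added; resorufin fluorescence (525/598 nm) was read after 20 min.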
Shiga inhibitor – blocks Shiga toxin action in Vero cells; Vero cells, Shiga toxin protein synthesis inhibition reporter; inhibition, % at 38.7 µM; hit rate 9.2% among 290,000; in the data active means inhibition mostly above about 28%, no sharp cut-off; inactive means mostly below about 43%
Of the large screens only hits and unclear results are named; the others gave an inactive call. Shown is part of a subset that was picked to be rich in hits. Unless noted, the call rests on the fitted dose curve; in most records, active means well fitted curve in the direction sought with a large enough effect; inconclusive means small, poorly fitted or top-dose-only effect, or another doubt; inactive means no such curve, though single readings can be large; an effect the other way counts as inactive or inconclusive.

CN(c1ccccc1)S(=O)(=O)c1ccc(C(=O)Nc2nccs2)cc1	none
CCCN(C(=O)c1cccs1)c1nnc(-c2ccncc2)s1	CHX counter 22, Shiga inhibitor 57
Cc1nnc(Nc2ccc3c(c2)OCO3)c2ccccc12	Shiga inhibitor 114
CCOc1cc(C2CC(=O)N3CN(C4CCCCC4)CSC3=C2C#N)ccc1O (stereo not given)	TbPYK inhibitor inconclusive, Giardia FBPA inh 0.79µM
O=C(NCc1ccc2c(c1)OCO2)Nc1ccc(Cl)cc1	CHX counter 24.8
O=C(NC1CCCCCC1)c1c(O)c2ccccc2[nH]c1=O	CHX counter 25, Shiga inhibitor 84
CCc1ccccc1NC(=O)Cn1nc2c3cc(F)ccc3n(Cc3cccc(C)c3)cc-2c1=O	none (no result: CHX counter, RE007 growth inh, LmPK inhibitor, Giardia FBPA inh, Shiga inhibitor)
Cc1ccccc1N(CC(=O)N/N=C/c1ccccc1Cl)C(=O)c1ccccc1	none
Cn1c(C2=C(O)CN(Cc3ccccc3)C2=N)[n+](C)c2ccccc21	none
CCN(CC)c1ccc(NC(=O)c2cccc(C)c2OC)c(C)c1	CHX counter 65, TbPYK inhibitor inconclusive, Shiga inhibitor 87
CC(=O)N1CCc2c(sc3c2c(=O)n(-c2ccccc2C)c(=O)n3CC(=O)Nc2ccccc2)C1	none (no result: CHX counter, RE007 growth inh, LmPK inhibitor, Giardia FBPA inh, Shiga inhibitor)
C=CC1=C2C=C(C3CC3)N(CCCOC(C)C)C=C2C(=O)C(C)(OC(=O)c2ccco2)C1=O (stereo not given)	Giardia FBPA inh inconclusive (no result: CHX counter, TbPYK inhibitor, RE007 growth inh, Shiga inhibitor)
COC(=O)[C@]1(Cc2ccccc2)N[C@H](c2ccc(-c3cccc(Cl)c3)cc2)[C@@H]2C(=O)N(C)C(=O)[C@@H]21	none (no result: CHX counter, LmPK inhibitor, Giardia FBPA inh, Shiga inhibitor)
Cc1ccc(S(=O)(=O)Nc2cc3c(cc2C)n(C)c(=O)c(=O)n3C)cc1	none (no result: CHX counter, RE007 growth inh, LmPK inhibitor, Giardia FBPA inh, Shiga inhibitor)
COCC(=O)Nc1sc2c(c1C(=O)OC)CCCC2	none
COc1ccccc1CNC(=O)Cc1ccc(OC)c(OC)c1	none
CC(=O)c1ccc(OCc2cc(C(=O)N3CCC(Oc4ccccc4C)CC3)no2)cc1	CHX counter 90, Shiga inhibitor 143
COc1ccc(CNc2ccc3c(c2)nc(C)n3C)cc1	CHX counter 25, Shiga inhibitor 60
Nc1nn(-c2ccccc2)nc1C(=O)OCc1ccccc1Br	none (no result: CHX counter, RE007 growth inh, LmPK inhibitor, Giardia FBPA inh, Shiga inhibitor)
CCN(c1ccccc1)c1nnc(NC(=O)Nc2ccccc2F)s1	none (no result: CHX counter, RE007 growth inh, LmPK inhibitor, Giardia FBPA inh, Shiga inhibitor)
Cc1c(C(=O)NCc2ccccc2Cl)sc2nc3n(c(=O)c12)CCCCC3	none (no result: CHX counter, RE007 growth inh, LmPK inhibitor, Giardia FBPA inh, Shiga inhibitor)
CCC1(C)OC(=O)NN(c2ccc(C)cc2)C1(C)O (stereo not given)	none
Cc1cccc(OCC(=O)Nc2ccc3c(c2)nc(CCN2CCCCC2)n3C)c1	none
Cc1ccc(C)c(N=Nc2nc3ccccc3n2C)c1	CHX counter 47, RE007 growth inh inconclusive, LmPK inhibitor inconclusive, Shiga inhibitor 76
CC(C)(C)n1ncc2c(=O)n(CC(=O)NCc3ccco3)cnc21	CHX counter 46, Shiga inhibitor 67
O=C(O)c1ccc(-c2nc(-c3cccc(C(F)(F)F)c3)cs2)cc1	none
CC(C)(C)C1CCC(=NNC(=O)c2ccco2)CC1 (stereo not given)	CHX counter 70.5, Shiga inhibitor 174.7 (no result: Giardia FBPA inh)
CCC(=O)N(CCC1(c2ccccc2OC)CCOC(C(C)C)C1)Cc1ccco1 (stereo not given)	CHX counter 26
C/C(=N\NC(=O)c1ccco1)c1cc2ccccc2o1	CHX counter 58, Shiga inhibitor 95
Cc1ccc(CNC(=O)CCc2ccccc2)cc1	CHX counter 15
COc1ccc(CC(=O)n2[nH]c(=O)c3ccccc3c2=O)cc1OC	none
Cn1c(CO)cnc1SCc1ccc(F)cc1	CHX counter 17, Shiga inhibitor 50
COc1ccc(Nc2nc3ccccc3n2C)cc1	CHX counter 35, Giardia FBPA inh inconclusive, Shiga inhibitor 40
COC(=O)CCCC1=CC2=CC(=O)C(C)(OC(=O)c3cccs3)C(=O)C2=CN1C(CO)CO (stereo not given)	Giardia FBPA inh inconclusive (no result: CHX counter, TbPYK inhibitor, RE007 growth inh, Shiga inhibitor)
CCOc1ccc(-c2nc(Cn3c(=O)cc(-c4ccccc4)c4c(C)nn(C)c43)c(C)o2)cc1OC	none (no result: CHX counter, RE007 growth inh, LmPK inhibitor, Giardia FBPA inh, Shiga inhibitor)
COc1ccc(C)cc1CN(C)c1ccc(S(=O)(=O)N2CCN(C)CC2)cn1	none (no result: CHX counter, LmPK inhibitor, Giardia FBPA inh, Shiga inhibitor)
Cc1nc2cc(NC(=O)NC(C)(C)C)ccc2n1C	CHX counter 18
CC1CCC(NC(=O)CCCn2sc3ccccc3c2=O)CC1 (stereo not given)	CHX counter 22
Cc1cccc(NC(=O)CSc2nccn2C)c1	none (no result: CHX counter, LmPK inhibitor, Giardia FBPA inh, Shiga inhibitor)
